Assay results: PubChem BioAssay (EPA / NIEHS)
Calls of active or inactive are those of the source. The calls were made as follows: active = hit-call score of the fitted dose curve at least 0.9, where 1 is the maximum; inactive = score below 0.9.

How the values were obtained:
Conditions in all cases: mRNA level, 48 h; actives raise or lower the signal
[1] = read-out: Ezrin (EZR), EZR (gene 7430); assay: LTEA_HepaRG_EZR: Life Technologies and Expression Analysis (LTEA) Assay for Ezrin (EZR) using HepaRG (AID 2283491)
Procedure, shortened: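 Read-out is EZR transcript level by qRT-PCR, normalized to three housekeeping genes and fitted bidirectionally against the DMSO control. Human HepaRG cells received test chemicals for 48 h at eight half-log concentrations up to 100 uM in 0.5% DMSO.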

[2] = read-out: Cytochrome P450 3A7 (Homo sapiens) (UniProt P24462); assay: LTEA_HepaRG_CYP3A7: Life Technologies and Expression Analysis (LTEA) Assay for CYP3A7 using HepaRG (AID 2283492)
Procedure, shortened: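 Differentiated HepaRG cells in serum-free induction medium exposed 48 h in duplicate to 8-point half-log series from 100 uM top in 0.5% DMSO. CYP3A7 mRNA by qRT-PCR, normalized to ACTB/GAPDH/POLR2A, bidirectional fit versus DMSO.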

[3] = read-out: CYP3A5 (gene 1577); assay: LTEA_HepaRG_CYP3A5: Life Technologies and Expression Analysis (LTEA) Assay for CYP3A5 using HepaRG (AID 2283493)
Procedure, shortened: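 mRNA levels were quantified by qRT-PCR on Fluidigm arrays and normalized to three housekeeping genes. Differentiated HepaRG cells received 48 h exposure (top 100 uM, half-log steps, 0.5% DMSO vehicle, duplicate); bidirectional fitting versus DMSO.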

[4] = read-out: Cytochrome P450 4A22 (Homo sapiens) (UniProt Q5TCH4); assay: LTEA_HepaRG_CYP4A22: Life Technologies and Expression Analysis (LTEA) Assay for Cytochrome P450 4A22 (CYP4A22) using HepaRG (AID 2283495)
Procedure, shortened: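 Differentiated HepaRG cells in serum-free induction medium exposed 48 h in duplicate to eight half-log concentrations up to 100 uM in 0.5% DMSO. CYP4A22 mRNA quantified by TaqMan qRT-PCR, normalized to ACTB, GAPDH and POLR2A; bidirectional fit versus DMSO.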

[5] = read-out: Cytochrome P450 7A1 (Homo sapiens) (UniProt P22680); assay: LTEA_HepaRG_CYP7A1: Life Technologies and Expression Analysis (LTEA) Assay for Cytochrome P450 7A1 (CYP7A1) using HepaRG (AID 2283496)
Procedure, shortened: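 HepaRG, 48 h exposure, 8-pt half-log series from 100 uM, 0.5% DMSO vehicle, duplicates. Readout: TaqMan qRT-PCR mRNA vs three housekeeping genes; bidirectional curve fit against DMSO baseline.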

[6] = read-out: Glutathione S-Transferase (GSTA2), GSTA2 (gene 2939); assay: LTEA_HepaRG_GSTA2: Life Technologies and Expression Analysis (LTEA) Assay for Glutathione S-Transferase (GSTA2) using HepaRG (AID 2283497)
Procedure, shortened: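 Oxidative-stress marker GSTA2 is quantified by TaqMan qRT-PCR in HepaRG cultures treated 48 h across an eight-point range to 100 uM. Expression is normalized to endogenous controls and compared with 0.5% DMSO vehicle.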

[7] = read-out: Glutamate-cysteine ligase catalytic (GCLC), GCLC (gene 2729); assay: LTEA_HepaRG_GCLC: Life Technologies and Expression Analysis (LTEA) Assay for Glutamate-cysteine ligase catalytic (GCLC) using HepaRG (AID 2283498)
Procedure, shortened: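 Oxidative-stress marker GCLC is measured as mRNA change in human HepaRG liver cells after 48 h chemical treatment in 0.5% DMSO, eight concentrations from 100 uM. Activity is fitted bidirectionally against vehicle.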

[8] = read-out: growth arrest and DNA damage 45 (GADD45G), GADD45G (gene 10912); assay: LTEA_HepaRG_GADD45G: Life Technologies and Expression Analysis (LTEA) Assay for growth arrest and DNA damage 45 (GADD45G) using HepaRG (AID 2283499)
Procedure, shortened: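 Differentiated human HepaRG cells, 48 h post-plating, exposed 48 h in serum-free induction medium to 8 half-log concentrations (top 100 uM, 0.5% DMSO) in duplicate. GADD45G mRNA measured by Fluidigm TaqMan qRT-PCR, normalized to ACTB, GAPDH, POLR2A; bidirectional fit versus DMSO.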

[9] = read-out: Glutamate-cysteine ligase regulatory (GCLM), GCLM (gene 2730); assay: LTEA_HepaRG_GCLM: Life Technologies and Expression Analysis (LTEA) Assay for Glutamate-cysteine ligase regulatory (GCLM) using HepaRG (AID 2283500)
Procedure, shortened: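 GCLM expression quantified by qRT-PCR, normalized to three housekeeping genes, after 48 h chemical treatment of HepaRG cells in duplicate at 8 concentrations (top 100 uM, half-log steps, 0.5% DMSO). Changes fitted both directions against vehicle.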

[10] = read-out: Glutathione S-transferase M3 (GSTM3), GSTM3 (gene 2947); assay: LTEA_HepaRG_GSTM3: Life Technologies and Expression Analysis (LTEA) Assay for Glutathione S-transferase M3 (GSTM3) using HepaRG (AID 2283501)
Procedure, shortened: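 Differentiated human HepaRG cells were exposed in duplicate for 48 h in serum-free induction medium, 8 points from 100 uM top in half-log steps, 0.5% DMSO. GSTM3 mRNA was measured by TaqMan qRT-PCR, normalized to ACTB, GAPDH and POLR2A; bidirectional fit versus DMSO.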

[11] = read-out: Heat shock 70 kDa protein 1 (HSPA1A), gene 3303; assay: LTEA_HepaRG_HSPA1A: Life Technologies and Expression Analysis (LTEA) Assay for Heat shock 70 kDa protein 1 (HSPA1A) using HepaRG (AID 2283502)
Procedure, shortened: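 HSPA1A expression measured by qRT-PCR with ACTB/GAPDH/POLR2A normalization; curves fitted in both directions relative to DMSO vehicle. Exposure: 48 h in HepaRG cells, duplicate 8-point half-log series from 100 uM, 0.5% DMSO, serum-free induction medium.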

[12] = read-out: 3-Hydroxy-3-Methylglutaryl-CoA Synthase 2 (HMGCS2), HMGCS2 (gene 3158); assay: LTEA_HepaRG_HMGCS2: Life Technologies and Expression Analysis (LTEA) Assay for 3-Hydroxy-3-Methylglutaryl-CoA Synthase 2 (HMGCS2) using HepaRG (AID 2283504)
Procedure, shortened: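 Human HepaRG cells in serum-free induction medium were exposed in duplicate for 48 h to 8-point half-log series from 100 uM top in 0.5% DMSO. HMGCS2 mRNA measured by TaqMan qRT-PCR, normalised to ACTB, GAPDH, POLR2A; bidirectional fit versus DMSO.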

[13] = read-out: HGF (gene 3082); assay: LTEA_HepaRG_HGF: Life Technologies and Expression Analysis (LTEA) Assay for Hepatocyte Growth Facto (HGF) using HepaRG (AID 2283505)
Procedure, shortened: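 Differentiated HepaRG cells in serum-free induction medium exposed 48 h in duplicate, 8 half-log concentrations from 100 uM in 0.5% DMSO. HGF mRNA by qRT-PCR, normalised to ACTB, GAPDH, POLR2A; bidirectional fitting.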

[14] = read-out: Insulin Like Growth Factor 1 (IGF1), IGF1 (gene 3479); assay: LTEA_HepaRG_IGF1: Life Technologies and Expression Analysis (LTEA) Assay for Insulin Like Growth Factor 1 (IGF1) using HepaRG (AID 2283506)
Procedure, shortened: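 Expression measured by TaqMan qRT-PCR on a Fluidigm array, with three housekeeping genes for normalisation, after 48 h treatment of HepaRG cells. Top concentration 100 uM with half-log steps, 0.5% DMSO vehicle, bidirectional fit.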

[15] = read-out: Intercellular Adhesion Molecule 1 (ICAM1), ICAM1 (gene 3383); assay: LTEA_HepaRG_ICAM1: Life Technologies and Expression Analysis (LTEA) Assay for Intercellular Adhesion Molecule 1 (ICAM1) using HepaRG (AID 2283507)
Procedure, shortened: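 Differentiated human HepaRG cells in serum-free induction medium exposed 48 h in duplicate to 8 half-log concentrations (top 100 uM, 0.5% DMSO). ICAM1 mRNA quantified by TaqMan qRT-PCR, normalized to ACTB, GAPDH and POLR2A; bidirectional fitting versus DMSO.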

[16] = read-out: Insulin-like growth factor-binding protein 1 (IGFBP1), IGFBP1 (gene 3484); assay: LTEA_HepaRG_IGFBP1: Life Technologies and Expression Analysis (LTEA) Assay for Insulin-like growth factor-binding protein 1 (IGFBP1) using HepaRG (AID 2283508)
Procedure, shortened: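 HepaRG cells, plated 48 h then switched to serum-free induction medium, exposed in duplicate for 48 h to 8-point half-log series from 100 uM in 0.5% DMSO. mRNA measured by qRT-PCR, normalized to ACTB/GAPDH/POLR2A; bidirectional fit versus DMSO.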

[17] = read-out: Interleukin 6 (IL6), IL6 (gene 3569); assay: LTEA_HepaRG_IL6: Life Technologies and Expression Analysis (LTEA) Assay for Interleukin 6 (IL6) using HepaRG (AID 2283509)
Procedure, shortened: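 Changes in IL6 mRNA, up or down relative to 0.5% DMSO controls, were derived from concentration-response curves in human HepaRG cells treated for 48 h at up to 100 uM, with ACTB, GAPDH and POLR2A as normalizers.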

[18] = read-out: Interleukin 6 Receptor (IL6R), IL6R (gene 3570); assay: LTEA_HepaRG_IL6R: Life Technologies and Expression Analysis (LTEA) Assay for Interleukin 6 Receptor (IL6R) using HepaRG (AID 2283510)
Procedure, shortened: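 IL6R transcript level by qRT-PCR after 48 h chemical exposure (8-point, half-log, max 100 uM, 0.5% DMSO vehicle) of HepaRG cells in serum-free induction medium. Normalized to three housekeeping genes; curves fitted in both directions relative to DMSO.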

[19] = read-out: Potassium channel subfamily K member 1 (KCNK1), KCNK1 (gene 3775); assay: LTEA_HepaRG_KCNK1: Life Technologies and Expression Analysis (LTEA) Assay for Potassium channel subfamily K member 1 (KCNK1) using HepaRG (AID 2283511)
Procedure, shortened: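 Human HepaRG cultures receive test chemicals for 48 h in 0.5% DMSO, top concentration 100 uM with half-log dilutions. Induction or suppression of KCNK1 mRNA relative to DMSO is derived by bidirectional fitting of qRT-PCR data.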

[20] = read-out: Keratin 19 (KRT19), KRT19 (gene 3880); assay: LTEA_HepaRG_KRT19: Life Technologies and Expression Analysis (LTEA) Assay for Keratin 19 (KRT19) using HepaRG (AID 2283512)
Procedure, shortened: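 Differentiated HepaRG cells in serum-free induction medium, exposed 48 h in duplicate to 8 half-log concentrations up to 100 uM in 0.5% DMSO. KRT19 mRNA by qRT-PCR, normalized to ACTB, GAPDH, POLR2A; bidirectional fit vs DMSO.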

Measured: outcome

Cytochrome P450 3A7 (Homo sapiens), sequence (P24462 whole entry, looked up): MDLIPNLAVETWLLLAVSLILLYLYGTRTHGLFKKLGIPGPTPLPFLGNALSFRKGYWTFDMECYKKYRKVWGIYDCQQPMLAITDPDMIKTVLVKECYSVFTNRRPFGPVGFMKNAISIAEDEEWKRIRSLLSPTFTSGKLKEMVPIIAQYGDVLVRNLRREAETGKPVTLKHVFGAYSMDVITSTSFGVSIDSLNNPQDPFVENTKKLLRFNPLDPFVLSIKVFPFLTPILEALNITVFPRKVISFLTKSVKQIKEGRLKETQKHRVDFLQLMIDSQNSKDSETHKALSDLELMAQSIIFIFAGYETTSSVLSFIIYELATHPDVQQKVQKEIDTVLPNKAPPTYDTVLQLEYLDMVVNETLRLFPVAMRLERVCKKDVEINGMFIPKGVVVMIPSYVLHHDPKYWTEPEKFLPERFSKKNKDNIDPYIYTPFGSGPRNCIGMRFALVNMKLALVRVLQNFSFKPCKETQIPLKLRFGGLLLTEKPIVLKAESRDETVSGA

N#CCCCCC#N
inactive: all assays above

O=C(CCl)c1ccccc1
inactive: all assays above
